SMILES strings stand for the structures. The campaign covered roughly 1,400 compounds. About 380 (27%) were called active.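 The calls were made as follows: active = mean inhibition above 50% across duplicate retests at 10 µM; inactive = the rest.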 This is one part of the list.

A short description of the assay: inhibition of NALP1/ASC/caspase-1 reporter signal in yeast, confirmation, NALP1 inhibitor project, S. cerevisiae, luminescence, single concentration (AID 488841).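 Also: plate controls were DMSO in galactose medium for no effect and cells in plain SD medium for full effect.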 The note with it: S. cerevisiae NALP1/ASC/Caspase-1 reporter, beta-gal luminescence; at 10 µM; stronger effect = higher value.
Broadly, the inhibition is the share of the control response that was lost under treatment. Turning to `CCN1CCN(C(=S)Nc2ccc(Cl)c(Cl)c2)CC1`, the inhibition was 37% (inactive).
With `CCCc1cc(C(=O)Nc2cccc(Cl)c2)no1`, the inhibition is 67.2% (active).
For the compound `c1ccc(CCNc2nc(-c3cccnc3)cs2)cc1`, the inhibition was 32.7% (inactive).
For `O=C(NCCCc1ccccc1)c1ccccc1O` the value was 53% (active); for `O=C(CCl)NC(=O)NC12CC3CC(CC(C3)C1)C2`, 32.7% (inactive); for `CN(C)c1ccc(/C=C/c2ccc3ccccc3[n+]2C)cc1`, 85.5% (active).
Take `O=C(NCCCn1ccnc1)c1ccc(Br)o1`: the inhibition is 22.2% (inactive).
With `O=S(=O)(CC12C3C4C5C1C2C(Br)(C43)C51OCCO1)c1ccccc1` (centres undefined), the inhibition is 40% (inactive).
With `COc1cccc(C2c3c(-c4ccccc4O)n[nH]c3C(=O)N2Cc2ccco2)c1` (centres undefined), the inhibition was 29.4% (inactive).
For `Cc1cccc(OCCCSc2nc3ccc(C)cc3[nH]2)c1`, the inhibition is 56.4% (active).
Regarding `O=C(N/N=C/c1cc(Cl)ccc1O)c1ccc(Br)cc1`, the inhibition is 43.6% (inactive).
With `CN1CCN(C(=S)Nc2ccc(Cl)c(Cl)c2)CC1`, the inhibition is 24.9% (inactive).
As for `COc1ccc(OCC(O)Cn2c(=N)n(Cc3ccccc3)c3ccccc32)cc1` (centres undefined), the inhibition was 27.4% (inactive).
With `COc1cc(C2SCC(=O)N2CCCN(C)C)cc(OC)c1OC` (centres undefined), the inhibition is 17.5% (inactive).
For the compound `COc1ccccc1CN(Cc1nc2ccccc2c(=O)[nH]1)C(=O)Nc1ccccc1`, the inhibition is 36.4% (inactive).
In the case of `COc1ccccc1NC1=C(N2CCCCC2)C(=O)c2ccccc2C1=O`, the inhibition is 49.1% (inactive).
Consider `O=C1CC(c2cccc(Cl)c2)CC(O)=C1C=Nc1cccc(Cl)c1` (centres undefined), for which the inhibition is 36.5% (inactive).
With `COCCN=C1Sc2nc3ccc(C)cc3cc2CN1Cc1ccco1` the figure was 45.9% (inactive); with `CCCc1[nH]nc2c1C(c1ccoc1)C(C#N)=C(N)O2` (centres undefined), 37.9% (inactive); with `Nc1[nH]ncc1N=Nc1ccc(Cl)cc1`, 56.7% (active).
Consider `COc1ccc(N2CCN(CC(=O)NC(=O)NCc3ccco3)CC2)cc1`, for which the inhibition was 28.6% (inactive).
Turning to `CCOC(=O)c1cc(-c2ccc(OC)cc2)nc2c1c(C)nn2CCC#N`, the inhibition is 49.9% (inactive).
With `CCN(C(=O)c1ccco1)c1nnc(-c2ccc(OC)cc2)s1` the figure was 38% (inactive); with `Cc1cc(N/N=C/c2ccccc2)nc(NCc2ccccc2)n1`, 58.4% (active).
As to `CCOC(=O)c1c(-c2cccs2)csc1NC(=O)C(C)(C)C`, the inhibition is 26.2% (inactive).
As to `CN1c2ccccc2-c2nc3ccccc3n2C1c1cccs1` (centres undefined), the inhibition was 26.3% (inactive).
Consider `CC1=CC2=NC(=O)/C(=C\c3cccn3CCOc3cccc(C)c3)C(=N)N2O1`, for which the inhibition was 76.5% (active).
For `CCCCSc1nnc(CCNC(=O)OC(C)(C)C)o1` the value was 42.2% (inactive); for `CC(OC(=O)Cc1c(F)cccc1Cl)C(=O)NCCC1=CCCCC1` (centres undefined), 46.2% (inactive).
With `Cc1ccc(Cn2nnnc2CN2CCC(c3nc4ccc(Cl)cc4[nH]3)CC2)cc1` the figure was 34.2% (inactive); with `CCN(C(=O)[C@@H]1CCCN1C(=O)c1cccs1)c1nc2cc(Cl)ccc2s1`, 46.8% (inactive).
Take `COC(=O)/C=C\C(=O)Nc1cccc([N+](=O)[O-])c1`: the inhibition is 51.5% (active).
Consider `COc1ccc(C(=O)c2c(C(F)(F)F)oc3c2C(=O)c2ccccc2C3=O)cc1`, for which the inhibition is 22.6% (inactive).
On to `O=C(NC(=S)NCCCN1CCOCC1)c1ccc([N+](=O)[O-])cc1`, for which the inhibition was 40% (inactive).
Take `COCCNC(=O)c1ccc(C)c(S(=O)(=O)Nc2ccc(C)cc2)c1`: the inhibition was 32.9% (inactive).
Consider `CCCCCCCCCCCCCCCC[n+]1cccc(C(=O)N(CC)CC)c1`, for which the inhibition is 80.4% (active).
As to `c1csc(CNc2nc3ccccc3n2CCN2CCOCC2)c1`, the inhibition was 33.5% (inactive).
`Brc1cccc(OCCCCN2CCCCC2)c1`: the inhibition is 29.7% (inactive).
On to `Nc1nc(-c2ccc(Oc3ccccc3)cc2)cs1`, for which the inhibition is 98.5% (active).
With `Cc1cc(C)c(S(=O)(=O)N(CC(=O)O)CC(=O)O)c(C)c1`, the inhibition was 25.9% (inactive).
Turning to `CC(C)NC(=O)/C(C#N)=C/c1cccc(NC(=O)c2ccccc2Cl)c1`, the inhibition was 41.1% (inactive).
On to `Cc1[nH][nH]c(=O)c1C(c1c(C)[nH][nH]c1=O)c1cn(Cc2ccc(Cl)c(Cl)c2)c2ccccc12`, for which the inhibition was 35.5% (inactive).
Regarding `CCOC(=O)c1ccc(NC(=O)CSc2nnc(CNc3ccc(C)cc3)n2C)cc1`, the inhibition is 32.1% (inactive).
With `CCn1nccc1C(=O)Nc1ccc(Cl)cn1`, the inhibition is 35.4% (inactive).
With `CCOc1ccc(C(=O)C(CCC(CN(C)C)C(=O)c2ccc(OCC)cc2)CN(C)C)cc1` (centres undefined), the inhibition is 73% (active).
`COC(=O)c1c(S(=O)(=O)NCc2ccccc2)sc(C(=O)O)c1C`: the inhibition was 22% (inactive).
For the compound `COc1ccc(-c2noc(CCC(=O)N3CCC(C)CC3)n2)cc1`, the inhibition was 48% (inactive).
For `COc1ccc2c(c1)O/C(=C\c1sccc1C)C2=O` the value was 65.4% (active).
Consider `O=C(Nc1nc(-c2ccncc2)cs1)c1ccc(S(=O)(=O)N2CCOCC2)cc1`, for which the inhibition was 28.9% (inactive).
As for `O=C(c1ccccc1)c1ccc(OCC(O)CNC2CCCc3ccccc32)cc1` (centres undefined), the inhibition was 32.6% (inactive).
`Cc1ccc(NC(=O)CN(C)C(=O)COc2cccc3cccnc23)cc1`: the inhibition is 25.3% (inactive).
With `Cc1ccc(Oc2ccccc2/C=N/O)cc1`, the inhibition is 42.1% (inactive).
Take `O=C1C(Nc2ccccc2)=C/C(=N/S(=O)(=O)c2cccs2)c2ccccc21`: the inhibition is 49.6% (inactive).
For the compound `Cc1ccc(NC(=O)Cn2cccc2)c(C)c1`, the inhibition was 27.8% (inactive).
For `Cc1[nH]n(-c2ccccc2)c(=O)c1C(C[N+](=O)[O-])c1ccc(Br)cc1` (centres undefined), the inhibition was 66.2% (active).
For the compound `O=CC1=C(c2ccccc2)Oc2ccccc2O1`, the inhibition is 94.8% (active).
As to `CCOc1cc(C(=O)OCC(=O)Nc2ncc(Cl)c(C)c2Cl)ccc1OCC(=O)N1CCOCC1`, the inhibition was 27.4% (inactive).
Regarding `CCn1c(=O)cc(SCC(=O)N2CCN(C3CCCCC3)CC2)c2ccccc21`, the inhibition was 32.6% (inactive).
`O=C(CCl)Nc1nc(-c2ccco2)c(-c2ccco2)s1`: the inhibition is 32.2% (inactive).
With `Cc1ccc(NC(=S)Nc2ccc(Cl)c(Cl)c2)c(OC(F)F)c1`, the inhibition is 33.8% (inactive).
Take `Cc1nc2nc3c(cn2n1)C(=O)CCC3`: the inhibition was 6.55% (inactive).
`O=C1/C(=C/c2ccccc2)CCCc2ccccc21`: the inhibition was 57.9% (active).
Consider `Cc1ccc(/C(N)=N/OC(=O)c2cccs2)cc1`, for which the inhibition is 57.2% (active).
For `COc1ccc(NC(=S)SC)cc1OC`, the inhibition is 52.4% (active).
For `O=C(O)C1CCN(C(=O)c2csc(-c3ccc4c(c3)CCO4)n2)CC1`, the inhibition is 22.9% (inactive).
On to `Cc1ccc(C(=O)NCCSCc2ccccc2)cc1[N+](=O)[O-]`, for which the inhibition was 52.6% (active).
As to `COCCCNCCOc1cc(C(C)C)ccc1C`, the inhibition is 30.8% (inactive).
With `CC(C)(C)c1ccc(COn2c(=O)c(-c3ccco3)[n+]([O-])c3ccccc32)cc1`, the inhibition was 12.9% (inactive).
Take `O=C(CCCN1C(=O)c2ccccc2C1=O)Oc1ccc(Cl)cc1`: the inhibition is 37.3% (inactive).
Turning to `Cc1cc(Cl)c(OCCCN2CCCCC2)c(Br)c1`, the inhibition is 33.4% (inactive).
For `O=C(Nc1ccc(Cl)c(Cl)c1)c1ccncc1`, the inhibition was 49.2% (inactive).
With `Cc1cc(N/N=C/c2cccc(Cl)c2)nc(NCc2ccccc2)n1` the figure was 44.8% (inactive); with `CCCCCOc1ccc(Br)cc1/C(C)=N/NC1=NCCN1`, 51.2% (active); with `CCN(CC)CCCOc1ccc(Cl)c(Cl)c1`, 44.2% (inactive).
For `CN(C)CCNC=C(C(=O)Nc1ccc(Cl)cc1Cl)C(=O)Nc1ccc(Cl)cc1Cl`, the inhibition was 38.9% (inactive).
For `CCCCOc1ccccc1NC(=O)c1ccco1`, the inhibition was 34.8% (inactive).
With `Cc1cc(Cl)c(OCCCCN2CCOCC2)c(Br)c1` the figure was 40.9% (inactive); with `O=C(CSC1=NS(=O)(=O)c2ccccc21)Nc1ccccc1`, 37% (inactive).
Turning to `O=C1OC(/C=C/c2ccc(Cl)cc2)=NC/1=C/c1ccco1`, the inhibition is 36.4% (inactive).
`O=C(/C=C/c1cccs1)c1cc(Br)ccc1OC(=O)N1CCOCC1`: the inhibition is 28.1% (inactive).
Take `CCCCCCCCCCCCCCCCn1cc[n+](C)c1`: the inhibition was 84.8% (active).
In the case of `Nc1c2c(nc3sc4c(c13)CCCCC4)CCCCC2`, the inhibition was 40.6% (inactive).
As for `Cc1nnc(-c2ccccc2)o1`, the inhibition is 31.1% (inactive).
For `C=C(C(=O)c1ccccc1)C(C)C(=C)C(=O)c1ccccc1` the value was 59.5% (active).
As for `CCOC(=O)c1ccc(NC(=O)CC2Sc3ncnn3C2=O)cc1` (centres undefined), the inhibition is 70.7% (active).
With `CC1CCN(CCOc2ccc(Cl)c(Cl)c2)CC1`, the inhibition is 43.7% (inactive).
As for `COc1ccc(C2SCC(=O)N2CCCN(C)C)cc1` (centres undefined), the inhibition is 35% (inactive).
Turning to `O=C(CON=C1c2ccccc2-c2ccccc21)NC12CC3CC(CC(C3)C1)C2`, the inhibition is 30.6% (inactive).
Turning to `Cc1c(-c2ccccc2)[n+](=O)c2c(n1[O-])CCC2`, the inhibition was 22.1% (inactive).
For the compound `COc1cccc(N2C(=O)C(O)=C(C(C)=O)C2c2ccc(OC)c(OC)c2)c1` (centres undefined), the inhibition was 33.1% (inactive).
As to `O=C(Nc1nc(-c2ccccn2)cs1)c1ccc(Cl)s1`, the inhibition was 24.1% (inactive).
For the compound `CN1CCN(C(=O)CSc2nc3c(c(=O)n(C)c(=O)n3C)n2C)CC1`, the inhibition was 29.1% (inactive).
With `CC(C)NC(=O)CSc1nc(-c2ccccc2)cs1` the figure was 56.1% (active).
With `Cc1cs/c(=N\N=C\c2ccccc2)n1Cc1ccco1` the figure was 32.1% (inactive).

Values taken from PubChem BioAssay AID488841 (Sanford-Burnham Center for Chemical Genomics, 2010).
